From the supplement of paper PMC10849652
Of roughly 7,900 targets only a part is listed; those with a hit were picked by preference. About 0.6% of all pairs of compound and target were hits. Unmarked numbers belong to inactive results.

What was measured:
Assay in all cases: log2 fold change, soluble protein after heating vs DMSO (PISA); higher = thermal stabilisation; K562 cells, 10 uM, 30 min; active = over 0.2 and 3.5 SD of the protein, either way, in both replicates (recomputed)
[1] = compound: COC1=CC=C(C=C1)CN2C=CC3=C2C=C(C=C3)C(=O)NO
How it was run: (§1)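 K562 cells at 2×10^6 cells/mL were given 10 μM compound for 30 min. Aliquots then went through 3 min of heating across 48°C-58°C, were pooled, and were extracted in PBS with 0.5% NP-40 at 4°C, and the supernatant after 21,000xg for 90 min was quantified by TMTpro 16plex LC-MS/MS with channel sums equalised. Thermal stability relative to control samples, from duplicates, is given as log2 fold change.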

filanesib = compound: CON(C)C(=O)N1N=C(c2cc(F)ccc2F)S[C@@]1(CCCN)c1ccccc1 [filanesib]
How it was run: as §1

zotarolimus = compound: CO[C@H]1C[C@@H]2CC[C@@H](C)[C@@](O)(O2)C(=O)C(=O)N2CCCC[C@H]2C(=O)O[C@H]([C@H](C)C[C@@H]2CC[C@H](n3cnnn3)[C@H](OC)C2)CC(=O)[C@H](C)/C=C(\C)[C@@H](O)[C@@H](OC)C(=O)[C@H](C)C[C@H](C)/C=C/C=C/C=C/1C [zotarolimus]
How it was run: as §1

idasanutlin = compound: COc1cc(C(=O)O)ccc1NC(=O)[C@@H]1N[C@@H](CC(C)(C)C)[C@](C#N)(c2ccc(Cl)cc2F)[C@H]1c1cccc(Cl)c1F [idasanutlin]
How it was run: as §1

alisertib = compound: COc1cc(Nc2ncc3c(n2)-c2ccc(Cl)cc2C(c2c(F)cccc2OC)=NC3)ccc1C(=O)O [alisertib]
How it was run: as §1

[2] = compound: COc1cc2nc(-c3cc(F)ccc3O)nc(N[C@@H]3CNC[C@H]3C(C)(C)O)c2cc1OC
How it was run: as §1

gefitinib = compound: COc1cc2ncnc(Nc3ccc(F)c(Cl)c3)c2cc1OCCCN1CCOCC1 [gefitinib]
How it was run: as §1

[3] = compound: COc1cccc2cc(-c3nc([C@H]4CC[C@H](C(=O)O)CC4)n4ncnc(N)c34)[nH]c12
How it was run: as §1

lapatinib = compound: CS(=O)(=O)CCNCc1ccc(-c2ccc3ncnc(Nc4ccc(OCc5cccc(F)c5)c(Cl)c4)c3c2)o1 [lapatinib]
How it was run: as §1

[4] = compound: CS(=O)(=O)c1ccc(-c2cnc(N)c(C(=O)Nc3ccccc3)n2)cc1
How it was run: as §1

crizotinib = compound: C[C@@H](Oc1cc(-c2cnn(C3CCNCC3)c2)cnc1N)c1c(Cl)ccc(F)c1Cl [crizotinib]
How it was run: as §1

[5] = compound: C[C@@H]1COCCN1C2=NC(=NC(=C2)C3(CC3)S(=O)(=O)C)C4=C5C=CNC5=CC=C4
How it was run: as §1

[6] = compound: C[C@H](C1=CC=C(C=C1)C(=O)NC2=C3C=CNC3=NC=C2)N
How it was run: as §1

duvelisib = compound: C[C@H](Nc1ncnc2nc[nH]c12)c1cc2cccc(Cl)c2c(=O)n1-c1ccccc1 [duvelisib]
How it was run: as §1

tozasertib = compound: Cc1cc(Nc2cc(N3CCN(C)CC3)nc(Sc3ccc(NC(=O)C4CC4)cc3)n2)n[nH]1 [tozasertib]
How it was run: as §1

[7] = compound: Cc1cc(SCc2sc(-c3ccc(C(F)(F)F)cc3)nc2C)ccc1OCC(=O)O
How it was run: as §1

doramapimod = compound: Cc1ccc(-n2nc(C(C)(C)C)cc2NC(=O)Nc2ccc(OCCN3CCOCC3)c3ccccc23)cc1 [doramapimod]
How it was run: as §1

ispinesib = compound: Cc1ccc(C(=O)N(CCCN)[C@@H](c2nc3cc(Cl)ccc3c(=O)n2Cc2ccccc2)C(C)C)cc1 [ispinesib]
How it was run: as §1

pictilisib = compound: CS(=O)(=O)N1CCN(Cc2cc3nc(-c4cccc5[nH]ncc45)nc(N4CCOCC4)c3s2)CC1 [pictilisib]
How it was run: as §1

gandotinib = compound: Cc1cc(Nc2cc(CN3CCOCC3)c3nc(C)c(Cc4ccc(Cl)cc4F)n3n2)n[nH]1 [gandotinib]
How it was run: as §1

Chain of UniProt Q9NRS6 (Q9NRS6 whole entry, looked up): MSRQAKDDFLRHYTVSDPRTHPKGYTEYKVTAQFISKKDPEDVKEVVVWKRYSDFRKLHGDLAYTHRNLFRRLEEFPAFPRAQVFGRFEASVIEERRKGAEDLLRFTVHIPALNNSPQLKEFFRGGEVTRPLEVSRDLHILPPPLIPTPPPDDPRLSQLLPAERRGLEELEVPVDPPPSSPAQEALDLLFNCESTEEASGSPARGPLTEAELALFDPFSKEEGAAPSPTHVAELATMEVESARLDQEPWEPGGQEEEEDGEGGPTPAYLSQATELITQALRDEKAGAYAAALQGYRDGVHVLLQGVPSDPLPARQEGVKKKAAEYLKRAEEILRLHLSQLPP
Chain of UniProt O76094 (O76094 whole entry, looked up): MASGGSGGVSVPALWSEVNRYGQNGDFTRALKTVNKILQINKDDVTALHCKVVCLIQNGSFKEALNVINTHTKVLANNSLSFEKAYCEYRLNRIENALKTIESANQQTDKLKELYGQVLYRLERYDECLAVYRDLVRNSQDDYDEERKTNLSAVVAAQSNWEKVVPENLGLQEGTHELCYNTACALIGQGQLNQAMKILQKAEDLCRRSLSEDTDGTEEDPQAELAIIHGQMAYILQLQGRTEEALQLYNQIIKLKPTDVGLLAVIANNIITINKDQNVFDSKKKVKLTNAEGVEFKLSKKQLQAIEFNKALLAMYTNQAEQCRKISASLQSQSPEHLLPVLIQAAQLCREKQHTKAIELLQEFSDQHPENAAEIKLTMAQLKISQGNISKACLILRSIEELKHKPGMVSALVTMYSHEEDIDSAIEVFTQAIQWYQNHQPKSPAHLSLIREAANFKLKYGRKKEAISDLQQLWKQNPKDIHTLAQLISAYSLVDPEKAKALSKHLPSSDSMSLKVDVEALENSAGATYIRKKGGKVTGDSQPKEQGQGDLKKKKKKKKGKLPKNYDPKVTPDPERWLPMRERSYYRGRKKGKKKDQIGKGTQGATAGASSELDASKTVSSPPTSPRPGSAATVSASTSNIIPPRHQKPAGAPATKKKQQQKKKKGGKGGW
Chain of UniProt Q9BZD2 (Q9BZD2 whole entry, looked up): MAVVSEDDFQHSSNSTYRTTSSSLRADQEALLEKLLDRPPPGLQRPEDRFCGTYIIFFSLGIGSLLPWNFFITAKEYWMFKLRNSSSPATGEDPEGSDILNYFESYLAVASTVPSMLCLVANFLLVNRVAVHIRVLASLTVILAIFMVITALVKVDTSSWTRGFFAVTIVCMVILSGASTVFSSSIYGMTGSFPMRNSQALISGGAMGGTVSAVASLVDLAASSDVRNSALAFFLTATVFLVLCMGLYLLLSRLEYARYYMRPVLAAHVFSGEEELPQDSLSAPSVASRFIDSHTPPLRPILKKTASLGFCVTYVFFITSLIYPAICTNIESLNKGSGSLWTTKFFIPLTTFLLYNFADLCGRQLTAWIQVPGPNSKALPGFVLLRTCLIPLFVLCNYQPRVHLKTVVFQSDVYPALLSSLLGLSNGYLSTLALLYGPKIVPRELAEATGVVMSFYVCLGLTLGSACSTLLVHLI
Chain of UniProt Q96JI7 (Q96JI7 whole entry, looked up): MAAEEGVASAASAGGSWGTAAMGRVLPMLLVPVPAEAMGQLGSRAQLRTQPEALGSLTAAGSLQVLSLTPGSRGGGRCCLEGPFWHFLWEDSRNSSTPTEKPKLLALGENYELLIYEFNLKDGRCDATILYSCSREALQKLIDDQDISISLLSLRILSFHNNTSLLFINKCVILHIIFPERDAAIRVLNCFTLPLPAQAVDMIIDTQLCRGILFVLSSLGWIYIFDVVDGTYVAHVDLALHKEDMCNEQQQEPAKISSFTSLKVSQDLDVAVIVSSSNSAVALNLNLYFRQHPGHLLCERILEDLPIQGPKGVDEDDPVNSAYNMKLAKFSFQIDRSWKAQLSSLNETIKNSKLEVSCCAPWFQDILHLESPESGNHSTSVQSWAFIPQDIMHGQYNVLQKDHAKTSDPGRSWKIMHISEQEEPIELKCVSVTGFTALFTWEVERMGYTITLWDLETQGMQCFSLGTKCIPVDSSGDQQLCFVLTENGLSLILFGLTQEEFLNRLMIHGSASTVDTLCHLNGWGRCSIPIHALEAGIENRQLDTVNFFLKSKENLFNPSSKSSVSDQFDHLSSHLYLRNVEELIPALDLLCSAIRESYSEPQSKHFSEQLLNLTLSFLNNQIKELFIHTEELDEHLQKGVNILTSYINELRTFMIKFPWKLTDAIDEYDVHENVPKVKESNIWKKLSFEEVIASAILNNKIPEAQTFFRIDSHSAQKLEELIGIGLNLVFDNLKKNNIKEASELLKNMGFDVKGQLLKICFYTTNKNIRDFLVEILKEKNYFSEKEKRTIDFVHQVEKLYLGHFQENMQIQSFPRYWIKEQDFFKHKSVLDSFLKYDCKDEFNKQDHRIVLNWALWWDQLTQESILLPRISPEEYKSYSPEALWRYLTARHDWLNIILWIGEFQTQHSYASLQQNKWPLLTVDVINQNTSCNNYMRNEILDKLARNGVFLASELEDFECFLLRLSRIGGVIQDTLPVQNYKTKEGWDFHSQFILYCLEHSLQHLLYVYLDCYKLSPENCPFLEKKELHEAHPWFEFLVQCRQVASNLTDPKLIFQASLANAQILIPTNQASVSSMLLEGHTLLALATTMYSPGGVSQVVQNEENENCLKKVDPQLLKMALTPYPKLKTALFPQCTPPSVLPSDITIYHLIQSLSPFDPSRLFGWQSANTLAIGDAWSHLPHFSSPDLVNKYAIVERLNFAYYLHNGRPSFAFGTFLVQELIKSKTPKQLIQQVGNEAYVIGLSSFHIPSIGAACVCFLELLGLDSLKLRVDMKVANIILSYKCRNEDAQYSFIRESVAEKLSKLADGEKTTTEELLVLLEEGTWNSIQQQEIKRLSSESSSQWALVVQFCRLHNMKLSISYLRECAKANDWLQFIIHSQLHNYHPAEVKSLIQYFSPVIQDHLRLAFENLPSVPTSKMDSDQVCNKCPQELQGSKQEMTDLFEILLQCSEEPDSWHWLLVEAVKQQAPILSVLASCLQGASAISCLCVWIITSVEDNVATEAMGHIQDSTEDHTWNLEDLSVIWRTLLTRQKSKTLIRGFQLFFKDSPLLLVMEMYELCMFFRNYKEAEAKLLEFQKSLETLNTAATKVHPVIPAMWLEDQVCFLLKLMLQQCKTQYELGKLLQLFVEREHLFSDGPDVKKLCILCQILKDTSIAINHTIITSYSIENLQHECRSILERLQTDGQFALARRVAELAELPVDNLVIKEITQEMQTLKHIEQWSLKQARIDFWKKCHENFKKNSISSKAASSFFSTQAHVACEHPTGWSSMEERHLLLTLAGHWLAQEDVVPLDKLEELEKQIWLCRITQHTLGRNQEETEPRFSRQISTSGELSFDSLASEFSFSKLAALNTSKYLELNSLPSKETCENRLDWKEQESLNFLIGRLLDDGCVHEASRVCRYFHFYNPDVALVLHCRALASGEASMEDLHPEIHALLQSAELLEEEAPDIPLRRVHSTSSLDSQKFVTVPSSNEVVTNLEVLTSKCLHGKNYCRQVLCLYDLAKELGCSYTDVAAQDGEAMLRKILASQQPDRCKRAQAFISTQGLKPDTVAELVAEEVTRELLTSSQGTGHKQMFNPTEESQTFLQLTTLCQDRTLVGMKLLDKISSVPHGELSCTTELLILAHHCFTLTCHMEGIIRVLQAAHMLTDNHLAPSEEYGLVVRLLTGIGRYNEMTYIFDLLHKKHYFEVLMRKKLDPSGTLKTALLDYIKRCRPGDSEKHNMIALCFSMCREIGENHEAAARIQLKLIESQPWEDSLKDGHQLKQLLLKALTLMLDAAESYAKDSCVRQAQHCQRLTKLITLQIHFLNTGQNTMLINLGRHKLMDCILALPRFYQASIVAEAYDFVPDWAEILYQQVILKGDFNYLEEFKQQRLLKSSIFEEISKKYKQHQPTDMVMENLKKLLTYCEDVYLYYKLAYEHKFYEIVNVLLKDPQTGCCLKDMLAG
Chain of UniProt Q9UNL2 (Q9UNL2 whole entry, looked up): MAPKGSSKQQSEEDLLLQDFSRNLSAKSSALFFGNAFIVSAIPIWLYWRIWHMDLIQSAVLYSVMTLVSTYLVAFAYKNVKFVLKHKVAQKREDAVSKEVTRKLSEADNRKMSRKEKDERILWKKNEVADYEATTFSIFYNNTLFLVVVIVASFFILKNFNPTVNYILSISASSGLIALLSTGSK
Chain of UniProt P55061 (P55061 whole entry, looked up): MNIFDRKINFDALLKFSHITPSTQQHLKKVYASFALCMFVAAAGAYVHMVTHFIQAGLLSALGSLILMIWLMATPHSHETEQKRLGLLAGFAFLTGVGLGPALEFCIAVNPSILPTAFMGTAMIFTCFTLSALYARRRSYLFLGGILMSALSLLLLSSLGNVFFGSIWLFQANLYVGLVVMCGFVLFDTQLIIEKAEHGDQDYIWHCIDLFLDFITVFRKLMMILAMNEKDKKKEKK
Chain of UniProt O95149 (O95149 whole entry, looked up): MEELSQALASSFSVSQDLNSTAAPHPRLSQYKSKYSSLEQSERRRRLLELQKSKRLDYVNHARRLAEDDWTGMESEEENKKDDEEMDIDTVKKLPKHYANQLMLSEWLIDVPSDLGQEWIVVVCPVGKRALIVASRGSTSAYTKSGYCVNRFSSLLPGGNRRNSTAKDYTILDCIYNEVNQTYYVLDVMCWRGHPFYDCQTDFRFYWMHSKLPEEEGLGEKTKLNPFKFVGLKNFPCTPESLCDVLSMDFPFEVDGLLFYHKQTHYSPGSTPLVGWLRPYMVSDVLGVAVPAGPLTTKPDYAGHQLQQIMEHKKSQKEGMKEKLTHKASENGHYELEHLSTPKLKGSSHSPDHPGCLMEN

Target | log2 fold change [1] | log2 fold change (filanesib) | log2 fold change (zotarolimus) | log2 fold change (idasanutlin) | log2 fold change (alisertib) | log2 fold change [2] | log2 fold change (gefitinib) | log2 fold change [3] | log2 fold change (lapatinib) | log2 fold change [4] | log2 fold change (crizotinib) | log2 fold change [5] | log2 fold change [6] | log2 fold change (duvelisib) | log2 fold change (tozasertib) | log2 fold change [7] | log2 fold change (doramapimod) | log2 fold change (ispinesib) | log2 fold change (pictilisib) | log2 fold change (gandotinib)
TMBIM6 isoform 2 (UniProt P55061) | -0.007 | -0.233 | -0.099 | -0.51 (active) | -0.27 | -0.535 (active) | -0.087 | -0.165 | -0.196 | -0.066 | -0.451 (active) | 0.033 | -0.049 | 0.046 | -0.066 | -0.03 | -0.053 | -0.407 | – | –
SLC29A3 (UniProt Q9BZD2) | 0.009 | -0.258 | -0.015 | -0.113 | 0 | -0.08 | -0.08 | 0.019 | -0.118 | 0.014 | -0.559 (active) | -0.098 | 0.078 | 0.069 | 0.097 | 0.055 | 0.015 | -1.02 (active) | – | –
SOX5 (UniProt P35711) | -0.087 | -0.08 | -0.058 | 0.006 | -0.089 | -0.055 | -0.012 | 0.105 | 0.051 | 0.07 | 0.046 | – | 0.041 | – | 0.045 | – | 0.054 | 0.004 | – | –
SNUPN (UniProt O95149) | 0.001 | -0.09 | -0.007 | 0.05 | -0.013 | -0.05 | 0.014 | 0.005 | 0.019 | 0.019 | -0.187 | 0.045 | -0.007 | -0.001 | 0.017 | -0.014 | -0.007 | 0.029 | -0.021 | -0.074
SNX15 (UniProt Q9NRS6) | -0.166 | 0.151 | -0.034 | 0.108 | -0.027 | 0.019 | 0.126 | 0.032 | -0.139 | 0.064 | 0.002 | – | 0.153 | -0.012 | 0.063 | -0.043 | 0.136 | -0.132 | 0.018 | -0.061
SMARCA4 (UniProt P51532) | -0.101 | 0.124 | 0.09 | 0.15 | -0.086 | 0.273 | – | -0.038 | -0.544 (active) | 0.216 | 0.01 | 0.036 | 0.188 | 0.065 | – | -0.064 | 0.085 | -0.248 | 0.025 | 0.042
SSR3 isoform 2 (UniProt Q9UNL2) | -0.236 | -0.107 | 0.087 | 0.066 | -0.015 | -0.013 | 0.003 | 0.08 | 0.006 | 0.021 | -0.043 | 0.05 | -0.458 (active) | 0.012 | 0.003 | -0.038 | 0.034 | 0.021 | -0.096 | 0.281
SRP72 (UniProt O76094) | 0.003 | 0.075 | 0.048 | -0.045 | -0.131 | 0.023 | 0.007 | -0.235 | -0.043 | 0.021 | -0.121 | -0.017 | 0.167 | -0.004 | 0.068 | 0.154 | 0.051 | -0.185 | 0 | -0.08
SPG11 (UniProt Q96JI7) | -0.232 | 0.158 | -0.415 | -0.118 | 0.388 | 0.14 | -0.032 | 0.331 | -0.167 | 0 | 0.058 | -0.282 | 0.619 | -0.397 | -0.255 | 0 | -0.01 | -0.328 | 0.401 | 0.173
